Data as given in PubChem BioAssay (NCI).
About 79,000 compounds went through this panel and 15% of them were active in at least one assay; those are over-represented in the sample as a whole. Cut-off read from the data, not from the text of the source: active = growth inhibition above about 70%; inactive = the rest.

Legend:
[1] = NCI Yeast Anticancer Drug Screen. Data for the rad50 strain (AID 155);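 note: 0% = growth of vehicle-only cultures of the same strain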; details: S. cerevisiae rad50 strain growth inhibition; at 50.0 µM; hits give high values
How it was run: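 Relative growth inhibition (compound vs vehicle) was measured in yeast with a defined repair-gene alteration.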

[2] = NCI Yeast Anticancer Drug Screen. Data for the mec2-1 strain (AID 157); details: S. cerevisiae mec2-1 strain, at 50.0 µM, hits give high values
How it was run: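 Readout is yeast growth inhibition, normalised to vehicle-treated controls, in the mec2-1 strain exposed to compound.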

[3] = NCI Yeast Anticancer Drug Screen. Data for the sgs1 mgt1 strain (AID 161);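 note: 0% = growth of cultures given vehicle only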; details: S. cerevisiae sgs1 mgt1 strain, at 50.0 µM, hits give high values
How it was run: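 Compounds are added to genetically altered yeast, and growth is compared with cultures given vehicle alone to give percent inhibition.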

[4] = NCI Yeast Anticancer Drug Screen. Data for the cln2 rad14 strain (AID 165);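 note: 0% = growth equal to vehicle treated cultures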; details: S. cerevisiae cln2 rad14 strain, at 50.0 µM, hits give high values
How it was run: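 Relative to vehicle controls, growth inhibition of compound-treated cln2 rad14 yeast was recorded.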

[5] = NCI Yeast Anticancer Drug Screen. Data for the bub3 strain (AID 167); details: S. cerevisiae bub3 mutant strain, at 50.0 µM, hits give high values
How it was run: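 Screening used yeast with an engineered genetic alteration affecting cell cycle control. Compound-exposed cultures were compared with vehicle cultures, and reduced growth was taken as inhibition.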

[6] = NCI Yeast Anticancer Drug Screen. Data for the mlh1 rad18 strain (AID 175); details: S. cerevisiae mlh1 rad18 strain growth inhibition; at 50.0 µM; hits give high values
How it was run: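 Test agents were incubated with a yeast strain of defined genotype (DNA damage repair defect). Inhibition of growth was derived by comparison with vehicle-exposed cultures.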

Measured: growth inhibition

C/C(CC(=O)Nc1cccc(Cl)c1C)=N\NC(=O)c1ccncc1
inactive: [1] 6.05% | [2] -2.3% | [3] -6.2% | [4] -2% | [5] -0.5% | [6] 0.95%

Cc1[nH]c(/N=C/c2ccc(N(C)C)cc2)c(C#N)c1C
inactive: [1] -10.1% | [2] -0.6% | [3] -18.4% | [4] -8% | [5] -5.75% | [6] -7.75%

O=C1CC2(CCc3ccccc32)C(=O)N1CN1CCN(CCO)CC1 (stereo unspecified)
inactive: [1] 12.6% | [2] -5.8% | [3] 3.9% | [4] 9% | [5] 7.15% | [6] 11.9%

Cc1cccc(C)c1NC(=O)C(Cl)Cl
inactive: [1] -2.9% | [2] -0.6% | [3] -3.9% | [4] 5.05% | [5] -12% | [6] -0.15%

COc1cc(C(=O)C/C(CCCC(=O)Nc2ccccc2[N+](=O)[O-])=N/NC(=O)c2cc3ccccc3cc2O)ccc1O
inactive: [1] 12.9% | [2] 28.1% | [3] -9.75% | [4] 23.3% | [5] 1.4% | [6] 7.85%

CC(C)NC(N)=O
inactive: [1] 29.8% | [2] 16% | [3] 26.4% | [4] 19.1% | [5] 2.35% | [6] 16.4%

C1CCC2C(C1)CCCC2CC1CCCC2CCCCC21 (stereo unspecified)
inactive: [1] -11.2% | [2] 1.1% | [3] -10.3% | [4] -17.5% | [5] -9.05% | [6] -4.65%

O=C1C=CC(=O)C1N=Nc1ccccc1
inactive: [1] 43.9% | [2] 19.1% | [3] 16.9% | [4] 18.3% | [5] -3.15% | [6] 28.3%

O=C(Cc1ccccc1)N(c1ccccc1)c1ccccc1
inactive: [1] 23.5% | [2] -9.25% | [3] 13% | [4] 14.7% | [5] 49.9% | [6] 5.9%

O=C(O)Cc1ccc(I)cc1
inactive: [1] 58% | [2] -1.2% | [3] 26.9% | [4] -54% | [5] 34.2% | [6] 25.3%

COc1ccc(N=C2C(=Nc3ccc(OC)cc3)N(c3ccc(OC)cc3)C(=S)N2C)cc1
inactive: [1] 19% | [2] -7.1% | [3] -39% | [4] -12% | [5] -7.65% | [6] 13.5%

CCOC(=O)NOC1CCCCO1 (stereo unspecified)
inactive: [1] 1.05% | [2] -6.8% | [3] -3.2% | [4] -14.6% | [5] -10.9% | [6] 4.95%

CCOC(=O)C(CCC(=O)OC)C(=O)OCC
inactive: [1] -2.45% | [2] -1.75% | [3] -32.5% | [4] -28.2% | [5] -5.25% | [6] 1.6%

COc1ccc(C2=C(OC(C)=O)c3cccn3-c3ccccc3S2)cc1
inactive: [1] -34.5% | [2] -49.9% | [3] -28.8% | [4] -45.9% | [5] -45.8% | [6] 2.15%

Cc1csc2n(C)c(=O)c3ccccc3[n+]12
inactive: [1] 16.8% | [2] 9.4% | [3] -20.4% | [4] 4.65% | [5] -1.75% | [6] 32.8%

N#C/C(N)=C(\C#N)NC=NCc1ccccc1
inactive: [1] -10.8% | [2] -18.6% | [3] 20.2% | [4] 2.3% | [5] 26.3% | [6] -21.1%

CCOC(=O)c1nnc2cc(-c3ccccc3)nn2c1C
inactive: [1] 6.65% | [2] 0.6% | [3] 18.1% | [4] 25.4% | [5] 41.4% | [6] 28.6%

NCCCNCCCCNC(=O)C(O)NC(=O)CCCCCCN=C(N)N (stereo unspecified)
inactive: [1] -2.7% | [2] -11.2% | [3] -2.05% | [4] 11.4% | [5] 3.4% | [6] -1.6%

CC1(CO)COC(c2ccccc2)=N1 (stereo unspecified)
inactive: [1] 4.65% | [2] 2.85% | [3] 4.55% | [4] -8.9% | [5] -1.3% | [6] 0.75%

CCCCCCCCCCS(=O)(=O)CC(=O)O
inactive: [1] 3.8% | [2] -2.35% | [3] 14.7% | [4] -12.7% | [5] -8.3% | [6] -3.6%

C=C1CC[C@H]2C(C)=CC[C@@H]3[C@H](OC(=O)[C@H]3COC)[C@@H]12
inactive: [1] 3.6% | [2] -39% | [3] -11.5% | [4] 5.4% | [5] -18.6% | [6] -11.4%

CC(C)=C1OC(=O)C1(C)C
inactive: [1] -5.75% | [2] 15.7% | [3] 1.5% | [4] 17.4% | [5] 5.5% | [6] -12.6%

FCCCCSc1ncnc2nc[nH]c12
inactive: [1] -25.3% | [2] -15.2% | [3] -24.7% | [4] -33.4% | [5] -11.5% | [6] -17.2%

COc1cc([N+](=O)[O-])c2ncccc2c1OC
inactive: [1] 5.55% | [2] -11.1% | [3] -22.1% | [4] -20.2% | [5] 0.45% | [6] 68.2%

C(=C/c1ccccn1)/c1ccccc1
inactive: [1] 39.4% | [2] 15.1% | [3] 21.3% | [4] 16.5% | [5] 14.6% | [6] 11.1%

NC(N)=NC(N)=Nc1ccc2ccccc2c1
inactive: [1] 58.4% | [2] 12.3% | [3] 17% | [4] 20.3% | [5] 8.6% | [6] 22.6%

CN=C(C#N)c1ccccc1
inactive: [1] -10.6% | [2] -17.1% | [3] -2.6% | [4] -28.9% | [5] 8.7% | [6] -15.8%

Cn1c(=O)c2ncn(Cc3ccccc3)c2n(C)c1=O
inactive: [1] 1.8% | [2] 4.4% | [3] 0.85% | [4] 0.75% | [5] -7.75% | [6] 13.2%

OCCN(CCO)C(Cc1ccccc1)Cc1ccccc1
inactive: [1] -7.9% | [2] -9.95% | [3] -1.7% | [4] -11.1% | [5] 26.4% | [6] -22.9%

O=C(O)C(Cc1c[nH]c2ccccc12)N1C(=O)c2ccccc2C1=O (stereo unspecified)
inactive: [1] 18.5% | [2] 26.6% | [3] -8.15% | [4] -12.3% | [5] -2.5% | [6] 28.6%

CCOC1CS(=O)(=O)CC(OCC)O1 (stereo unspecified)
inactive: [1] 3.35% | [2] 6.05% | [3] 4.9% | [4] -30.6% | [5] -8.35% | [6] 13.8%

CC(=O)[CH-]C(=O)c1ccccc1.CC(=O)[CH-]C(=O)c1ccccc1.CC[C@H](/C=C/C(C)[C@H]1CCC2[C@@H]3CC=C4C[C@@H]([O-])CC[C@]4(C)C3CC[C@@]21C)C(C)C.CC[O-].[Ti+4] (stereo partly specified)
inactive: [1] 8% | [2] -4.6% | [3] -2.45% | [4] -2.3% | [5] 5.3% | [6] -12.2%

N#Cc1ccccc1NC(=O)C(=O)C(C(=O)c1ccncc1)C1OC(=O)c2ccccc21 (stereo unspecified)
inactive: [1] -2.55% | [2] -17.1% | [3] -31.3% | [4] 10.1% | [5] -0.65% | [6] 5.3%

Oc1cccc2nc3cc(CN4CCOCC4)c(CN4CCOCC4)cc3nc12
inactive: [1] 8.35% | [2] -18.4% | [3] -1.05% | [4] 2.7% | [5] -26.1% | [6] -4%

COc1ccc(NC(=O)CC#N)cc1
inactive: [1] 7.9% | [2] 1.6% | [3] 15.8% | [4] 6.1% | [5] -3.25% | [6] 3.75%

CCc1c(-c2ccccc2)[nH]c(=S)c(C#N)c1C
inactive: [1] -8.7% | [2] -1.5% | [3] 26.6% | [4] 2.7% | [5] -1.1% | [6] -3.9%

CC1=NN(C(=O)CC(=O)N(C(=O)c2ccccc2Cl)c2ccc(C)cc2)C(=O)C1N=Nc1ccc([N+](=O)[O-])cc1 (stereo unspecified)
inactive: [1] 46.2% | [2] 29.9% | [3] 47.5% | [4] 27.3% | [5] 54.1% | [6] 46.1%

CC(=O)Nc1cccc2c(OC(C)=O)cccc12
inactive: [1] 15.1% | [2] -20.9% | [3] -19.7% | [4] -50% | [5] 7.6% | [6] -4.1%

Cn1c(=O)c2[nH]c(SCCN3CCOCC3)nc2n(C)c1=S
inactive: [1] -23.4% | [2] -47.2% | [3] -25.6% | [4] 14.2% | [5] -66.2% | [6] -4.95%

O=C(Cl)C1CC=C2c3ccccc3CCC2C1C(=O)Cl (stereo unspecified)
inactive: [1] 0.85% | [2] 19.1% | [3] 8.1% | [4] -3.05% | [5] 15.1% | [6] -5.5%

CC(=O)Nc1c(C)ccc([N+](=O)[O-])c1C
inactive: [1] -3.2% | [2] -2.2% | [3] -9.7% | [4] 5.95% | [5] 2.7% | [6] 13.5%
